Laboratory results reported in PubChem BioAssay AID1259343 (VanderVen Lab, College of Veterinary Medicine, Cornell …, 2017).
About 2,900 (47%) of roughly 6,200 compounds were called active. So high a share suggests a set chosen from earlier hits. The list shows a part of the results. A number with no mark means an inactive call. Cut-off read from the data, not from the text of the source: active = inhibition above about 50%; inactive = the rest.

Experiment: Mycobacterium tuberculosis growth inhibition, primary screen (AID 1259343)
Details: inhibition: at 10 µM, stronger effect = higher value; outcome: 10 uM

SMILES	inhibition
Cc1cc(C)c(NC(=O)c2cc(C)nc3c2cnn3C(C)C)c(C)c1	59.8% (active)
Cc1ccccc1C(=O)OC1CCCN(C)C1 (configuration not stated)	-3.69%
COCC(=O)Nc1ccccc1-c1ccc(C(C)C)cc1	48.2%
CN(CC1COc2ccccc2O1)C(=O)NCCc1ccsc1 (configuration not stated)	-41.3%
Fc1ccc(Cc2nc(CSc3c(F)c(F)cc(F)c3F)cs2)c(Cl)c1	50.2% (active)
Cc1cc(NC(=O)c2cccc([N+](=O)[O-])c2C)n(-c2nc(C)c(C)c(=O)[nH]2)n1	98.3% (active)
CCOc1ccc(Oc2ccccc2NC(C)=O)cc1	73.6% (active)
O=c1c(Cl)c(Cl)cnn1Cc1cc(-c2cccs2)on1	99.8% (active)
CCN1CC(CN(C)C(=O)Nc2nc3ccccc3s2)Oc2ccccc21 (configuration not stated)	12.4%
CC(C)c1ccc2c(c1)CCC1C(C)(C(N)=O)CCCC21C (configuration not stated)	64.3% (active)
O=C(Nc1ccc2c(c1)Cc1ccccc1-2)C1CCCO1 (configuration not stated)	81.9% (active)
CCCOC(=O)c1cc(Br)ccc1NC(=O)c1ccc(C)nc1	8.93%
CC1CCc2c(Cl)cc(Cl)c(O)c2N1 (configuration not stated)	103% (active)
COC(=O)c1ccc(CN(Cc2ccc(OC)cc2)C2CC2)o1	54.7% (active)
O=c1cc(CN2CCc3ccccc32)occ1OCc1ccc(Cl)cc1	1.87%
NC(CCc1ccccc1)c1csc(Nc2nncc3ccccc23)n1 (configuration not stated)	81% (active)
C=CC[C@H]1CC(C)=C[C@H](CC=C)N1Cc1ncccc1C(=O)O	-5.55%
Oc1ccc(C=NNC(=S)NCC2CCCO2)c(O)c1 (configuration not stated)	101% (active)
C(=Cc1ccccc1)CSc1nnc(-c2c[nH]c3ccccc23)o1	19.9%
CC(C)CSc1nnc(Nc2ccc(C(C)C)cc2)s1	92.2% (active)
Cc1ccccc1C1c2[nH]c3ccccc3c2CCN1C(=O)c1cccc(C#CC(C)(C)O)c1 (configuration not stated)	-3.93%
Fc1ccc(OCc2nnc3sc(C4CC4)nn23)cc1	67% (active)
CC1CCc2c(nc3sc4c(c3c2N)CCCC4)C1 (configuration not stated)	32.6%
C=CCN(CC=C)C(=S)NC(=O)c1ccc(C)cc1	98.4% (active)
CCNc1nc(C(=O)N2CC3CCCC3C2)cs1 (configuration not stated)	27.6%
COc1ccc(-n2ccnc2CN2CCc3c([nH]c4ccccc34)C2c2ccccn2)cc1 (configuration not stated)	inactive

SMILES	inhibition
COc1ccc(Cc2[nH]n3c(=O)cc(C)nc3c2-c2ccccc2)cc1	37.9%
O=C1c2cccc(O)c2CCN1Cc1ccc(Cl)cc1	58% (active)
O=S(=O)(Nc1ccc(N2CCCC2)c(F)c1)c1cc(F)cc(F)c1	56.4% (active)
FC(F)(F)c1cccc(C(OCCN2CCN(Cc3ccco3)CC2)c2ccccc2)c1 (configuration not stated)	-3.93%
CC[n+]1c(C)csc1Nc1ccc(N=Nc2ccccc2)cc1	-14.7%
COc1cc(C=Cc2ccc3ccccc3n2)cc(Cl)c1OC	26.8%
O=C(Nc1ccccc1-c1cn2c(CN3CCNCC3)csc2n1)c1cnc2ccccc2n1	74.8% (active)
CN(Cc1ccsc1)Cc1cc(-c2ccccc2)no1	53.4% (active)
CCc1sc(-c2nnc(-c3cccc(OC)c3)o2)cc1C	52.4% (active)
O=C(Nc1cnc(-c2ccccc2)nc1)C1CCCC1	48.4%
Cc1ccc(CSc2nc(CC(=O)O)cs2)cc1	31.9%
OCCC#Cc1ccc(CN2CCCC(CO)(Cc3ccccc3)C2)cc1 (configuration not stated)	69.2% (active)
CCCCCCNS(=O)(=O)c1ccc(Br)s1	78.5% (active)
Cc1oc(-c2ccccc2Cl)cc1CO	35.3%
O=C(NC12CC3CC(CC(C3)C1)C2)c1cncc(Br)c1	50.2% (active)
Nc1nc2ccc(Oc3ccc4nc(N)sc4c3)cc2s1	21%
CO[C@H]1C=CO[C@@]2(C)Oc3c(C)c(O)c4c(O)c(c5c(nc6cc(C)ccn65)c4c3C2=O)NC(=O)C(C)=CC=C[C@H](C)[C@H](O)[C@@H](C)[C@@H](O)[C@@H](C)[C@H](OC(C)=O)[C@@H]1C	98.5% (active)
CC(Sc1ncnc2c1nnn2-c1ccc(F)cc1)c1ccccc1 (configuration not stated)	82.1% (active)
Cn1c(=O)c([N+](=O)[O-])c(N2CCN(Cc3cccc4ccccc34)CC2)c2ccccc21	59% (active)
CN=c1scc(-c2c(-c3ccccc3)n(C)c3ccccc23)n1C	25.1%
O=C1NC(C2=Cc3cc(Cl)ccc3OC2)Nc2ccccc21 (configuration not stated)	0.99%
O=C(Nc1ccc(N2CCC(NCCC3=CCCCC3)CC2)cc1)c1ccc2c(c1)OCO2	47%
Cc1ccccc1N=C1NN=C(c2ccccc2F)CS1	68.3% (active)
c1ccc(N2CCN(c3ccccn3)CC2)cc1	61.2% (active)
O=C(c1cnn2cccnc12)N1CCOc2ccc(C(O)C(c3ccccc3)c3ccccc3)cc2C1 (configuration not stated)	-21.2%
COCCNC(=O)N(C)CC1CCC(C)CC1 (configuration not stated)	8.33%

SMILES	inhibition
CCCCN(C(=O)c1nc2nccc(C)n2n1)c1ccccc1	-8.51%
O=[N+]([O-])c1cccc(-c2n[nH]c(=S)o2)c1	91.4% (active)
CSc1ccccc1NC(CNS(=O)(=O)c1ccccc1)c1ccccc1 (configuration not stated)	-10.3%
CCOc1ccc(NC(=O)Cc2ccc(C)s2)cc1	59.7% (active)
CSc1nnc(SCc2nc3sc(C(=O)O)c(C)c3c(=O)[nH]2)s1	80.8% (active)
NC(=NC1C2CC3CC(C2)CC1C3)Nc1ccc(I)cc1 (configuration not stated)	42.8%
N#Cc1ncn(CC(=O)Nc2ccc(OC(F)F)c(Cl)c2)n1	73.2% (active)
C=CCSc1nnc2c3ccccc3n(CC=C)c2n1	28.1%
CCc1nc(C)c(C(=O)Nc2ccc(CCC(F)(F)F)cc2)s1	66.2% (active)
Oc1ccc(Oc2ncc(Cl)cc2Cl)cc1	38.9%
COc1ccc(CN(Cc2ccco2)CC(O)COc2ccc(Cl)cc2)cc1 (configuration not stated)	6.76%
O=S(=O)(CCCOc1ccc2c(c1)OCO2)NC1CCCCCC1	93% (active)
O=C(Cc1cccc(Cl)c1)N1CCOC(COc2ccc3c(c2)CCCC3)C1 (configuration not stated)	44%
CC(C)CNC(=O)CSc1n[nH]c(/C=C/c2ccc(F)cc2)n1	87% (active)
NC(=O)c1ccnc(N2CCN(Cc3ccc(Cl)c(Cl)c3)CC2)c1	89.4% (active)
c1ccc2c(NCCNc3ncnc4ccccc34)cccc2c1	69.3% (active)
O=C(CSc1nn(-c2ccc(F)cc2)c(=S)s1)Nc1cc(F)ccc1F	-1.19%
CCC(C)C(=O)Nc1nc(-c2ccc(Cl)cc2)c(C)s1 (configuration not stated)	70.1% (active)
O=C1N=C(c2ccccc2)OC1=CC=Cc1ccccc1	-12.3%
O=c1c2ccccc2oc2nc(C3CCCCC3)n(Cc3ccccc3)c(=O)c12	-13.4%
NC(=O)C1CCN(CC(=O)Nc2oc3ccccc3c(=O)c2-c2ccccc2)CC1	12.8%
CC(C)c1cc(NCCN(C)C)n2ncc(-c3ccccc3)c2n1	-10.7%
CN=c1scc(C)n1N=C(C)c1cccc(F)c1	15.2%
CC(C)CN(CC(=O)Nc1nc(CC(=O)NCc2ccc(F)cc2)cs1)C(=O)c1ccc(Cl)cc1	-3.41%
O=c1[nH]c(=S)[nH]nc1-c1ccc2c(c1)OCCO2	36.5%
Clc1ccc(Cc2noc(-c3cccs3)n2)c(Cl)c1	84.3% (active)

SMILES	inhibition
Cn1ccc(C(=O)Nc2ccccc2N2CCc3sccc3C2)cc1=O	63.6% (active)
CCOc1ccc(OCCCCOc2ccc(F)cc2)cc1	8.32%
Cc1cc(N2CCNCC2)nc(-c2ccc(C(F)(F)F)cc2)n1	82% (active)
Clc1ccc(-c2nc(NCCN3CCOCC3)c3ccc(Cl)cc3n2)cc1	47.7%
Cc1ccc2c(c1)CCCN2C(=O)/C=C/c1ccco1	44.5%
CC1CCN(c2ncnc3c2cnn3Cc2ccc(Cl)cc2)CC1	62.6% (active)
CCC(C)(C)NC(=O)COC(=O)c1ccc(-c2ccc(O)cc2)cc1	50.1% (active)
O=c1[nH]c(O)c(N=Nc2ccc(SC(F)F)cc2)c(=O)[nH]1	84% (active)
COc1ccc(-c2c(NC(=O)c3ccco3)oc3c(C)cccc3c2=O)cc1	19.2%
O=C(COC(=O)c1cc2c(s1)CCC2)NCCN1C(=O)CSC1=O	71.9% (active)
COC(=O)CCn1c(=O)c2c(nc3n(CCc4ccccc4)c(C)cn23)n(C)c1=O	2.78%
COc1ccc(/C=C/C(=O)c2cc(O)ccc2O)cc1	97.6% (active)
O=C(Nc1nnc(SCc2ccc(F)cc2)s1)c1ccccc1Br	27.4%
COC(=O)c1cc(C)nc(N(C)C)c1C(=O)OC	-14.7%
O=C(NCCO)c1ccc(OCc2ccc(Cl)s2)cc1	-5.18%
CN(C1CCCCC1)S(=O)(=O)c1ccc(Br)cc1Cl	-4.67%
CCOc1cc(C=Nn2c(C)csc2=NC(C)C)ccc1O	18.4%
O=c1nc(SC/C=C/c2ccccc2)nc2ccccn12	-19.1%
COc1cc(C)ccc1S(=O)(=O)NC(=O)C1(C)CCN1C(=O)Cc1ccc(Cl)cc1Cl (configuration not stated)	47.9%
N#CC(c1ccc(Cl)cc1Cl)c1cnnc2ccccc12 (configuration not stated)	-8.73%
O=c1ccc([N+](=O)[O-])ccc1Nc1ccccn1	82.3% (active)
CC(C)c1cccc(-c2nc3c(NCCc4ccncc4)nccc3[nH]2)c1	51.9% (active)
C=CCN=c1scc(-c2ccc(OC(F)F)cc2)n1N=Cc1ccc[nH]1	46.4%
CC(NC(=O)C1=NNC(=O)CC1)C1CC2CCC1C2 (configuration not stated)	27.1%
